Test [1] in a line: Nuclear factor erythroid 2-related factor 2/antioxidant responsive element (Nrf2/ARE) small molecule agonists: qHTS cell viability counter screen in human keratinocytes (AID 1919968; active means well fitted curve in the direction sought with a large enough effect in the repeat runs; an effect the other way counts as inactive or inconclusive; further: nearly all actives have a fitted effect of over 55% in size). Summed up:
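After a 5 h attachment period, ARE-reporter keratinocytes were dosed with compounds in DMSO and then cultured 23 h at 37 C. Cell viability came from CellTiter-Fluor signal read after a further 1 h.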

A short description of test [2]: Nuclear factor erythroid 2-related factor 2/antioxidant responsive element (Nrf2/ARE) small molecule agonists: luciferase reporter gene qHTS assay in human keratinocytes (AID 1919969; further: nearly all actives have a fitted effect of over 35% in size; further: potency means the concentration at half of the fitted maximal effect). (Reporter assays use an easily measured gene product as a stand-in for the process of interest.)
For test [3], the target named is Gonadotropin-releasing hormone receptor (Homo sapiens) (UniProt P30968). Nature of the test: Human gonadotropin-releasing hormone receptor (GnRHR) small molecule agonists, calcium flux assay in GnRHR-HEK293 cells (AID 1920063). Further: nearly all actives have a fitted effect of over 35% in size. Summed up: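 We seeded human GnRHR-expressing HEK293 cells for 18 hours, loaded them with calcium dye for an hour at 37 C, added test compounds, and recorded fluorescence intensity kinetically for three minutes.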

For test [4], the target named is KiSS-1 receptor (Homo sapiens) (UniProt Q969F8). Nature of the test: Human kisspeptin (KISS1R) small molecule agonists, calcium flux assay in KISS1R-HEK293 cells (AID 1920064; active means well fitted curve in the direction sought with a large enough effect in the repeat runs; an effect the other way counts as inactive or inconclusive). Summed up:
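Kinetic calcium assay, 1 s sampling over 3 min at Ex/Em 480/540, in HEK293 cells engineered with human KISS1R; compounds delivered in DMSO after 1 h dye loading.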
On the technique in general: Calcium flux is commonly read through the fluorescence of an indicator in the cells.

A short description of test [5]: G protein-coupled receptor (GPCR) small molecule agonists, calcium flux assay: HEK293 wild type cell line counter screen (AID 1920065). Summed up: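 Calcium-sensitive dye, loaded 1 h at 37 C into cells cultured 18 h, reports compound-evoked calcium release as fluorescence (Ex/Em 480/540), measured over 3 min. Agonist mode; 15-point titrations, triplicate.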
The nature of test [6]: p53 small molecule agonists, cell-based qHTS assay with human liver microsomes (AID 1963577).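 Further: p53 response element beta-lactamase reporter cells with liver microsomes plus NADPH.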 Summed up:
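Steps: plate p53RE-bla cells, incubate 5 h at 37 C; add compound in DMSO; add microsomes (0.5 mg/mL final) and NADPH (0.5 mg/mL final); incubate 16 h at 37 C; add LiveBLAzer, 2 h RT; read fluorescence.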
Background: qHTS replaces the single test concentration by a dilution series.

Test [7] is described as follows: p53 small molecule agonists, cell-based qHTS assay with rat liver microsomes (AID 1963578). Summed up: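 Metabolic activation is supplied by rat liver microsomes with NADPH (each 0.5 mg/mL final). p53RE-bla cells incubate with compound 16 h at 37 C; reporter activity is measured by LiveBLAzer fluorescence.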
Test [8] is described as follows: p53 small molecule agonists, cell-based qHTS assay with human liver microsomes: qHTS cell viability counter screen (AID 1963579). Further: nearly all actives have a fitted effect of over 45% in size. Summed up: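 After the 460/530 nm beta-lactamase read, CellTiter-Glo was added to the same wells and luminescence measured after 30 min at room temperature, giving viability of p53RE-bla cells treated 16 h with compounds plus microsomes and NADPH.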

Test [9] can be described thus: p53 small molecule agonists, cell-based qHTS assay with rat liver microsomes: qHTS cell viability counter screen (AID 1963580). Further: nearly all actives have a fitted effect of over 45% in size. Summed up:
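In HCT-116 cells carrying a p53 response element-bla reporter, compounds were metabolically activated in situ by rat liver microsomes with NADPH over 16 h. Cell ATP content then served as the cytotoxicity measure.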

A short description of test [10]: p53 small molecule agonists, cell-based qHTS assay: qHTS cell viability counter screen (AID 1963581). Further: nearly all actives have a fitted effect of over 45% in size. Summed up: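 Following 5 h attachment, HCT-116 p53RE-bla cells took up compound for 16 h at 37 C; the reporter was read with B/G FRET substrate (2 h RT), and viability then via CellTiter-Glo ATP luminescence.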
Test [11] can be described thus: p53 small molecule agonists, cell-based qHTS assay (AID 1963582; active means well fitted activation curve with a large enough effect in the signal ratio in the repeat runs, not every such curve was filed as active; the % refers to the signal ratio). Summed up: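 In this cell-based concentration-response screen, a p53 response element drives beta-lactamase; cells received DMSO-borne compounds after 5 h culture and were incubated a further 16 h before FRET substrate development.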
In test [12] the target is 5-hydroxytryptamine receptor 2A (Homo sapiens) (UniProt P28223). Nature of the test: 5-hydroxytryptamine receptor 2A (HTR2A) small molecule antagonists, cell-based qHTS assay (AID 1963586). Further: nearly all actives have a fitted effect of over 45% in size. Summed up: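 Antagonist-mode intracellular calcium assay: DOI (4 nM) added after 5 min compound pre-incubation at room temperature to dye-loaded HTR2A-CHO cells. Fluorescence followed for 3 min, sampled every second.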

Test [13] has the same target. The test is described as follows: 5-hydroxytryptamine receptor 2A (HTR2A) small molecule agonists, cell-based qHTS assay (AID 1963587). Further: nearly all actives have a fitted effect of over 30% in size. Summed up: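 HTR2A-CHO cells, plated 18 h at 37 C/5% CO2, dye-loaded 1 h at 37 C; compounds in DMSO added by pin tool (agonist mode). Intracellular calcium flux read as kinetic fluorescence on FDSS over 2 min at 1 s intervals.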
The target in test [14] is Muscarinic acetylcholine receptor M1 (Homo sapiens) (UniProt P11229). Nature of the test: Cholinergic receptor muscarinic 1 (CHRM1) small molecule antagonists, cell-based qHTS assay (AID 1963588). Further: nearly all actives have a fitted effect of over 40% in size. Further: potency means the concentration at half of the fitted maximal effect. Summed up:
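CHRM1-CHO calcium-flux assay, antagonist mode. Cells were seeded 18 h, dye-loaded 1 h at 37 C and given compound for 5 min at RT, then acetylcholine was added at 50nM. FDSS fluorescence was read 3 min; 15 concentrations, three runs.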

Test [15] shares this target. Nature of the test: Cholinergic receptor muscarinic 1 (CHRM1) small molecule agonists, cell-based qHTS assay (AID 1963589). Further: nearly all actives have a fitted effect of over 35% in size. Summed up:
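Measures agonist-induced intracellular calcium rise. Stable human CHRM1 CHO line, 1 h dye load at 37 C, compounds from DMSO, kinetic fluorescence read.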

Test [16] can be described thus: cAMP Responsive Elements (CRE) small molecule antagonists, cell-based qHTS assay (AID 1963591; active means well fitted inhibition curve with a large enough effect in the signal ratio in the repeat runs, not every such curve was filed as active; the % refers to the signal ratio). Summed up:
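HEK293T cells carrying a CRE-driven beta-lactamase reporter receive compound and NKH477 (0.25 uM final) for 3 h. Fluorescence from LiveBLAzer B/G FRET substrate is read after 2 h at room temperature.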

Test [17] deals with Beta-2 adrenergic receptor (Homo sapiens) (UniProt P07550). Nature of the test: Adrenergic beta2 receptor (ADRB2) small molecule antagonists, cell-based qHTS assay (AID 1963592). Further: series mostly up to about 92 µM; nearly all actives have a fitted effect of over 50% in size. Summed up: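 Cells (CHO, stable ADRB2 overexpression) incubated 18-20hr at 37C; compounds added from DMSO; agonist mix (1nM isoproterenol, 100uM IBMX, 25uM Ro-20-1724) added; 0.5hr RT; d2-cAMP and anti-cAMP-cryptate added; 1hr RT; 665/615 nm read.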

Test [18] concerns the target D(2) dopamine receptor (Homo sapiens) (UniProt P14416). The test is described as follows: Dopamine D2 receptor (DRD2) small molecule agonists, cell-based qHTS assay (AID 1963594). Further: nearly all actives have a fitted effect of over 35% in size. Summed up:
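HEK293 cells stably expressing DRD2 were cultured 24 h at 37 C, then given Ro20-1724 (0.1 mM final) and compounds for 10 min at room temperature. NKH477 (200nM) was then added for 30 min. cAMP was read by HTRF.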

Test [19] has the same target. The test is described as follows: Dopamine D2 receptor (DRD2) small molecule antagonists, cell-based qHTS assay (AID 1963595; active means well fitted inhibition curve with a large enough effect in the signal ratio in the repeat runs, with a control signal flat; the % refers to the signal ratio). Summed up: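 Antagonism was scored as restored cAMP in HEK293-DRD2 cells. These cells were stimulated with 200 nM NKH477 and 12 nM quinpirole for 30 min at room temperature, in the presence of 0.1 mM Ro20-1724.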
A short description of test [20]: cAMP Responsive Elements (CRE) small molecule agonists, cell-based qHTS assay (AID 1963590). Summed up:
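A CRE-responsive beta-lactamase reporter in HEK 293T cells was used. Treatment ran 3 h at 37 C; detection used LiveBLAzer B/G FRET substrate for 2 h at room temperature.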

Each structure is given as a SMILES string. Values without a mark were called inactive. Records with an inconclusive call do not appear. Calls of active or inactive are those of the source. Unless noted, the call rests on the fitted dose curve.

Sequence of Muscarinic acetylcholine receptor M1 (Homo sapiens) (P11229 whole entry, looked up): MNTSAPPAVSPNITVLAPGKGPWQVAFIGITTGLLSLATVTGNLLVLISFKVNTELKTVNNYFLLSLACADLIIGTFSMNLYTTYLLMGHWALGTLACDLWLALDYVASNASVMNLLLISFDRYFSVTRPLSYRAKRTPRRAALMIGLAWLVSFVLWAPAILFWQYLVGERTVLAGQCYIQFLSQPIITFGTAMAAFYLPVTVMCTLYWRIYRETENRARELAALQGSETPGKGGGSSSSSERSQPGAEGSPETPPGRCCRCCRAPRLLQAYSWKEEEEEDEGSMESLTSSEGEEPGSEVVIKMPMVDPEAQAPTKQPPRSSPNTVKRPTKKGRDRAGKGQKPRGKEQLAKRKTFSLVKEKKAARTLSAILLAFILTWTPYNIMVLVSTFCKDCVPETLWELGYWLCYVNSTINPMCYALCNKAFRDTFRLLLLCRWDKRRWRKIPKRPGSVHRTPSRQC
Sequence of 5-hydroxytryptamine receptor 2A (Homo sapiens) (P28223 whole entry, looked up): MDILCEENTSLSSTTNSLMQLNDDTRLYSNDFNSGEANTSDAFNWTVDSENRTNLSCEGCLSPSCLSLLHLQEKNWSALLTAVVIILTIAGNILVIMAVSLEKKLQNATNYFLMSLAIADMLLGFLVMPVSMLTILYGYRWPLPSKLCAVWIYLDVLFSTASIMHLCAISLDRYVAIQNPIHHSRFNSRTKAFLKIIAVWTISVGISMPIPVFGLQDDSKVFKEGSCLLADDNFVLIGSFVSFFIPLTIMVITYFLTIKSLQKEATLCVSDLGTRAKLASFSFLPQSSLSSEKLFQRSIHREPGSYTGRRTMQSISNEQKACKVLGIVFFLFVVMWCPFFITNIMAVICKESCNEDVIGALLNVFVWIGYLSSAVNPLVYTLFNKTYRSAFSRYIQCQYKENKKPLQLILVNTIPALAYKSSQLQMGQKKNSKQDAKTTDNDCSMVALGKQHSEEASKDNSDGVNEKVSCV
Sequence of Beta-2 adrenergic receptor (Homo sapiens) (P07550 whole entry, looked up): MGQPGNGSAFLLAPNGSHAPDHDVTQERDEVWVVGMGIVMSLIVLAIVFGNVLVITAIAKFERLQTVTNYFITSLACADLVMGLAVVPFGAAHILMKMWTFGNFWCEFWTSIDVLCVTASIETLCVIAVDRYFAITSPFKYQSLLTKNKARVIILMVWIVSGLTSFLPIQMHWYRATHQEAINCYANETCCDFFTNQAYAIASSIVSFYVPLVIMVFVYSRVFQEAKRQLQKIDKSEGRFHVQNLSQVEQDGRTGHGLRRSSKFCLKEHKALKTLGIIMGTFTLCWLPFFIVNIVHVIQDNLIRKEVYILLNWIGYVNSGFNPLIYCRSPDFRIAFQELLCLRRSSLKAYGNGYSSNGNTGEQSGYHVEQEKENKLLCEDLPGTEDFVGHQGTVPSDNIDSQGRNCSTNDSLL
Sequence of KiSS-1 receptor (Homo sapiens) (Q969F8 whole entry, looked up): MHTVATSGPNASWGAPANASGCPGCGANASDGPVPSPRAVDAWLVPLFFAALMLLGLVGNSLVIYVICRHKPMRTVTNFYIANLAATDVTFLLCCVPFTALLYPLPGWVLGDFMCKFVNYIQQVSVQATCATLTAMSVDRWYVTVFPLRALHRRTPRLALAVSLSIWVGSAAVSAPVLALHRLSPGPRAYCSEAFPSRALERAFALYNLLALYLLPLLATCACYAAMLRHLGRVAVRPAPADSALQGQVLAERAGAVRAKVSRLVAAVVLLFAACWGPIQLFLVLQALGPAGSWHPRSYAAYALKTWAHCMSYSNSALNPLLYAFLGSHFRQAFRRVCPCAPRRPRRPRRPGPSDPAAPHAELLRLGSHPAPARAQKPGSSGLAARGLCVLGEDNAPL
Sequence of Gonadotropin-releasing hormone receptor (Homo sapiens) (P30968 whole entry, looked up): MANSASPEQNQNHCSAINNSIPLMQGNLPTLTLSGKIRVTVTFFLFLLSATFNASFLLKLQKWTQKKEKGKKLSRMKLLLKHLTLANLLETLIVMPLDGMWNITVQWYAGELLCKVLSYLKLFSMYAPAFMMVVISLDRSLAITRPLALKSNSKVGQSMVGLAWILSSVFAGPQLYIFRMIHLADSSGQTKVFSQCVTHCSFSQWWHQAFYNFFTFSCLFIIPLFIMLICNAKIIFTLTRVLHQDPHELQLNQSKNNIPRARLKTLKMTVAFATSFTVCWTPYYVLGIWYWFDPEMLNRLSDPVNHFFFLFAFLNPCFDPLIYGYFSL
Sequence of D(2) dopamine receptor (Homo sapiens) (P14416 whole entry, looked up): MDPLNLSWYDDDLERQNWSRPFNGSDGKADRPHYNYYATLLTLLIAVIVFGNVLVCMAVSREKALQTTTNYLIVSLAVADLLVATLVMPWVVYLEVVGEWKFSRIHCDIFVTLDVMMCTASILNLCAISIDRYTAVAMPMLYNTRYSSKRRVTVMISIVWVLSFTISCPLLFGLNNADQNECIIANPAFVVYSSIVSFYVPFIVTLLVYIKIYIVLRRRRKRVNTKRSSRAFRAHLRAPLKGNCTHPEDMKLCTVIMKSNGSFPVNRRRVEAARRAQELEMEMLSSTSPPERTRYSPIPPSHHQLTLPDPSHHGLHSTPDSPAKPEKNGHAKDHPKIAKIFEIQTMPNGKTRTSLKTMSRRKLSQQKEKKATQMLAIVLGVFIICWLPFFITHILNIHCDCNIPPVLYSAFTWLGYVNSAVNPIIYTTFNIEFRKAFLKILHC

Consider `Cc1cc(O)c2c(c1)C(=O)c1cccc(O)c1C2=O`, for which the Potency entry in test [1], in test [3], in [6], in test [7], in test [8] and in test [9] was “inactive” each time. The Potency entry in test [10], in test [11], in [12], in test [13], in test [14] and in [15] was “inactive” throughout. The Potency entry in [16], in test [17], in test [18] and in test [19] was “inactive” in each case. Also, in test [2], the Potency is 8.43 µM (active). In addition, the outcome in test [4] and in test [5] was inactive.
Regarding `CN1Cc2cc(C(=O)N3CCC(C4CCNCC4)CC3)ccc2NC(CC(=O)O)C1=O` (centres undefined), the Potency entry in test [1], in test [2], in [3], in test [6], in test [7] and in [8] was “inactive” throughout. The Potency result in test [9], in [10], in [11], in test [12], in test [13] and in [16] was “inactive” in each case. The Potency entry in test [17], in test [18] and in test [19] was “inactive” throughout. Besides, the result in test [4] and in [5] was inactive. In test [14], the Potency is 1.3 µM (active).
For the compound `O=C(O)c1c(Cl)cccc1Cl`, the Potency entry in [1], in test [2], in test [3], in test [6], in test [7] and in test [8] was “inactive” each time. In addition, the Potency entry in test [9], in test [10], in [11], in test [12], in [13] and in test [14] was “inactive” throughout. In addition, the Potency result in [20], in test [16], in [17], in [18] and in test [19] was “inactive” in each case. The outcome in [4] and in test [5] was inactive.
For `COC(=O)NN`, the Potency result in test [1], in test [2], in test [3], in test [6], in test [7] and in test [8] was “inactive” in each case. Besides, the Potency result in [9], in [10], in test [11], in test [12], in test [13] and in test [14] was “inactive” in each case. Besides, the Potency result in [20] and in [19] was “inactive” in each case. Besides, the result in test [4] and in [5] was inactive.
With `CC(C)(c1ccc(Oc2ccc3c(c2)C(=O)OC3=O)cc1)c1ccc(Oc2ccc3c(c2)C(=O)OC3=O)cc1`, the Potency result in test [1], in test [2], in test [3], in test [6], in test [7] and in test [8] was “inactive” each time. The Potency result in test [9], in test [10], in test [11], in test [12], in test [13] and in test [20] was “inactive” throughout. In addition, the Potency entry in [16], in [17], in test [18] and in test [19] was “inactive” throughout. For the same compound, the result in [4] and in test [5] was inactive. For the same compound, in [14], the Potency is 37.3 µM (active).
For the compound `C=C(C)C(=O)OCCN(C)C`, the Potency result in test [1], in test [2], in [3], in test [6], in test [7] and in [8] was “inactive” each time. Moreover, the Potency result in test [9], in [10], in test [11], in [12], in test [13] and in test [14] was “inactive” throughout. Further, the Potency entry in test [20], in test [17], in [18] and in test [19] was “inactive” in each case. In addition, the outcome in [4] and in [5] was inactive.

The values above are taken from PubChem BioAssay (Tox21).
